# Experimental data reported in PubChem BioAssay.
# The source made the active and inactive calls.
# Columns and labels:
# [1] = tested on: Plasmodium falciparum Sir2 (PF13_0152, Sir2A); assay: pfSir2 binders on small-molecule microarrays, primary screen, biochemical, small-molecule microarray, 635 nm fluorescence (AID 1098); settings: small-molecule microarray binding, fluorescence 635 nm; higher = more signal;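 note: score merges spot fluorescence intensity with its signal-to-noise ratio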
# [2] = small-molecule microarray binders of probe aDKK1, primary screen, biochemical, biotinylated probe, 635/667 nm fluorescence (AID 1099); settings: higher = more signal;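 note: score merges 667nm spot fluorescence with signal to noise across triplicate slides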
# [3] = small-molecule microarray binders of probe aCHRDL2, primary screen, biochemical, biotinylated probe, 635/667 nm fluorescence (AID 1100); settings: higher = more signal
# [4] = splicing luciferase reporter signal modulators, primary screen, spliceosome inhibition project, cell-based, HEK293, splice +/- reporter (AID 1101); settings: luminescence, 24 h, higher = more signal, called active from +8 up or from −8 down;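 note: HEK293 cells carrying a splicing-competent luciferase reporter gene; test concentration not given here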
# [5] = biological target: Fibroblast growth factor 10 (Homo sapiens) (UniProt O15520); assay: FGF10 binders on small-molecule microarrays, primary screen, biochemical, small-molecule microarray, 635 nm fluorescence (AID 1102); settings: FGF10 binding, fluorescence 635 nm, higher = more signal
# [6] = tested on: glycogen synthase kinase-3 (GSK3A per assay name; protocol says GSK3B); assay: GSK3 binders on small-molecule microarrays, primary screen, biochemical, small-molecule microarray, 635 nm fluorescence, GSK3A (AID 1103); settings: small-molecule microarray binding, fluorescence 635 nm; higher = more signal; note: the record names both GSK3A and GSK3B
# [7] = biological target: Epidermal growth factor receptor (Homo sapiens) (UniProt P00533); assay: EGFR binders on small-molecule microarrays, primary screen, biochemical, small-molecule microarray, 635 nm fluorescence (AID 1104); settings: EGFR binding, higher = more signal;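 note: score merges 667 nm emission intensity with spot signal to noise over triplicate slides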
# [8] = biological target: Follistatin-related protein 3 (Homo sapiens) (UniProt O95633); assay: FSTL3 binders on small-molecule microarrays, primary screen, biochemical, small-molecule microarray, 635 nm fluorescence (AID 1105); settings: FSTL3 binding, higher = more signal;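 note: score merges emission near 667 nm and signal to noise per printed spot across three slides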
# [9] = biological target: Dickkopf-related protein 1 (Homo sapiens) (UniProt O94907); assay: DKK1 binders on small-molecule microarrays, primary screen, biochemical, small-molecule microarray, 635 nm fluorescence scan (AID 1106); settings: DKK1 binding, higher = more signal;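 note: score merges emission near 667 nm with signal to noise over three replicate slides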
# [10] = tested on: Inhibin beta A chain (activin A); assay: INHBA (activin A) binders on microarrays, primary screen, biochemical, small-molecule microarray, 635 nm fluorescence scan (AID 1107); settings: small-molecule microarray binding, higher = more signal;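 note: mouse activin A protein probed at 4.33 µg/mL on printed slides; score merges bound-protein fluorescence near 667 nm with spot signal-to-noise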
# [11] = tested on: Human papillomavirus type 1a protein E7 (residues 44-93); assay: HPV1a E7 fragment binders on microarrays, primary screen, biochemical, small-molecule microarray, residues 44-93, 635 nm fluorescence (AID 1108); settings: small-molecule microarray binding, fluorescence 635 nm; higher = more signal;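 note: E7 fragment applied at 1 µg/mL in TBST for 1 h at 4 C; score combines spot fluorescence with its signal to noise ratio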
# [12] = modulators of HCV replicon luciferase signal, primary screen, HCV replication inhibitor project, Huh7 cells, luciferase reporter (AID 1109); settings: 48 h, higher = more signal;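 note: huh7 hepatoma cells harbouring a luciferase neomycin HCV replicon reporter; luciferase luminescence as measure of HCV replicon replication; test concentration not given here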
# [13] = biological target: Left-right determination factor 2 (Homo sapiens) (UniProt O00292); assay: LEFTY2 binders on small-molecule microarrays, primary screen, biochemical, small-molecule microarray, 635 nm fluorescence scan (AID 1110); settings: LEFTY2 binding, higher = more signal
# [14] = biological target: Calmodulin-1 (Homo sapiens) (UniProt P0DP23); assay: CALM1 binders on microarrays, EGTA buffer, profiling panel, biochemical, small-molecule microarray, Cy5-labelled CALM1 (AID 1111); settings: Cy5-CALM1 binding fluorescence, higher = more signal;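 note: labelled calmodulin applied in Tris saline Tween buffer holding calcium plus EGTA and DTT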
# [15] = biological target: Calmodulin-1 (Homo sapiens) (UniProt P0DP23); assay: calcium-bound CALM1 binders on microarrays, profiling panel, artefact control for SMM control-protein annotation, biochemical, small-molecule microarray, Cy5-labelled CALM1, plus calcium (AID 1112); settings: Cy5-CALM1 binding fluorescence, higher = more signal;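 note: score merges spot fluorescence with signal to noise from triplicate slides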
# [16] = small-molecule microarray binders of probe aWnt5a, primary screen, biochemical, biotinylated probe, 635/667 nm fluorescence (AID 1113); settings: higher = more signal;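 note: score merges 667 nm fluorescence intensity with signal-to-noise per printed feature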
# [17] = small-molecule microarray binders of probe aShh, primary screen, biochemical, biotinylated probe, 635/667 nm fluorescence (AID 1114); settings: higher = more signal;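 note: probe is biotin-labelled aShh protein from a stem cell growth factor screen; measures binding of labelled protein to compounds printed on the slide; score merges feature fluorescence at 667 nm with signal-to-noise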
# [18] = small-molecule microarray binders of probe aNog, primary screen, biochemical, biotinylated probe, 635/667 nm fluorescence (AID 1115); settings: higher = more signal;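 note: probe is biotinylated aNog protein used at 0.15 µg/mL for 1 h at 4 C; z-score combines 667 nm fluorescence of each spot with its signal to noise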
# [19] = biological target: Torsin-1A-interacting protein 1 (Homo sapiens) (UniProt Q5JTV8); assay: LAP1 binders from COS7 cell lysate, primary screen, small-molecule microarray, 635/667 nm fluorescence (AID 1116); settings: COS7-hLAP1 lysate binding, 635 nm fluorescence, higher = more signal
# [20] = biological target: Alpha-bungarotoxin (Bungarus multicinctus) (UniProt P60615); assay: alpha-bungarotoxin binders on microarray, profiling panel, artefact control for SMM control protein annotation, biochemical, small-molecule microarray, Alexa647 label, 635/667 nm fluorescence (AID 1117); settings: alpha-BTX-A647 binding fluorescence, higher = more signal
# Alpha-bungarotoxin (Bungarus multicinctus), sequence (P60615 whole entry, looked up): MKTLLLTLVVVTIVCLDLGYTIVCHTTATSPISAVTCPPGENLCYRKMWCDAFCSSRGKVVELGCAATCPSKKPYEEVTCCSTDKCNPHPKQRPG
# Fibroblast growth factor 10 (Homo sapiens), sequence (O15520 whole entry, looked up): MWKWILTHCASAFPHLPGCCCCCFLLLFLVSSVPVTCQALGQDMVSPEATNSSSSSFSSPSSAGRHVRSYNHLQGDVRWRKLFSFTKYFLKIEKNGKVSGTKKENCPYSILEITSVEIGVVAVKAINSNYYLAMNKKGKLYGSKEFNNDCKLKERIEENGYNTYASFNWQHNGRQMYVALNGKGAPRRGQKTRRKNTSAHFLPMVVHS
# Left-right determination factor 2 (Homo sapiens), sequence (O00292 whole entry, looked up): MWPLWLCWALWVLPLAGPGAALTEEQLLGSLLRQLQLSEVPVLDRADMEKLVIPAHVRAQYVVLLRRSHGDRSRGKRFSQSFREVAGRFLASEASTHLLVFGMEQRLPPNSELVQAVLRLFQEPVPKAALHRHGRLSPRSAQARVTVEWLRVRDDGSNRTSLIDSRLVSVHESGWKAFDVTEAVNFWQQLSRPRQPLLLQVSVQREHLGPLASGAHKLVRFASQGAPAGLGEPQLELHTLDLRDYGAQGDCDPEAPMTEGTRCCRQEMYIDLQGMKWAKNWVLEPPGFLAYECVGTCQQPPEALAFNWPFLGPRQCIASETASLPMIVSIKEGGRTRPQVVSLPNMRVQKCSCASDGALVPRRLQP
# Torsin-1A-interacting protein 1 (Homo sapiens), sequence (Q5JTV8 whole entry, looked up): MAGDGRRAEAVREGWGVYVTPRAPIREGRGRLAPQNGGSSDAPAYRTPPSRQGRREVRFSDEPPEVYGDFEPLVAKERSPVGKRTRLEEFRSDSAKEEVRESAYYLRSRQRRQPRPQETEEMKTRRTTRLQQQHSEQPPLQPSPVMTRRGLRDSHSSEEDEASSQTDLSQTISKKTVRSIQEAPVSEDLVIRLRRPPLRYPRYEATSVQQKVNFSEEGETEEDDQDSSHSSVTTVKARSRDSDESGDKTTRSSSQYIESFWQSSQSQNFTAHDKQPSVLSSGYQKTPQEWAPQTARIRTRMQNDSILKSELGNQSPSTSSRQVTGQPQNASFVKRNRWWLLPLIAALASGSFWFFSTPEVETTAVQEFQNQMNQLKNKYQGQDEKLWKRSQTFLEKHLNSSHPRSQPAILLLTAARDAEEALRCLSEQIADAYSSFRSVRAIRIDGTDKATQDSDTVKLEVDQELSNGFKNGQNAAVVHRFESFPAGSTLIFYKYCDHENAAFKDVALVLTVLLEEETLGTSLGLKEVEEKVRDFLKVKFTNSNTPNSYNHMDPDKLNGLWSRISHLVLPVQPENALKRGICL
# Dickkopf-related protein 1 (Homo sapiens), sequence (O94907 whole entry, looked up): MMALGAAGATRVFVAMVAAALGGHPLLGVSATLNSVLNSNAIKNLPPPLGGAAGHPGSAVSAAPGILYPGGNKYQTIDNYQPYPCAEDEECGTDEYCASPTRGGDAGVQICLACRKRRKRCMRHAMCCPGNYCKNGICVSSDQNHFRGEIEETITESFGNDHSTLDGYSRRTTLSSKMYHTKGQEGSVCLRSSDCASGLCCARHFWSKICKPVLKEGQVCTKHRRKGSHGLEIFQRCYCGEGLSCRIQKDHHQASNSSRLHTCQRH
# Epidermal growth factor receptor (Homo sapiens), sequence (P00533 whole entry, looked up): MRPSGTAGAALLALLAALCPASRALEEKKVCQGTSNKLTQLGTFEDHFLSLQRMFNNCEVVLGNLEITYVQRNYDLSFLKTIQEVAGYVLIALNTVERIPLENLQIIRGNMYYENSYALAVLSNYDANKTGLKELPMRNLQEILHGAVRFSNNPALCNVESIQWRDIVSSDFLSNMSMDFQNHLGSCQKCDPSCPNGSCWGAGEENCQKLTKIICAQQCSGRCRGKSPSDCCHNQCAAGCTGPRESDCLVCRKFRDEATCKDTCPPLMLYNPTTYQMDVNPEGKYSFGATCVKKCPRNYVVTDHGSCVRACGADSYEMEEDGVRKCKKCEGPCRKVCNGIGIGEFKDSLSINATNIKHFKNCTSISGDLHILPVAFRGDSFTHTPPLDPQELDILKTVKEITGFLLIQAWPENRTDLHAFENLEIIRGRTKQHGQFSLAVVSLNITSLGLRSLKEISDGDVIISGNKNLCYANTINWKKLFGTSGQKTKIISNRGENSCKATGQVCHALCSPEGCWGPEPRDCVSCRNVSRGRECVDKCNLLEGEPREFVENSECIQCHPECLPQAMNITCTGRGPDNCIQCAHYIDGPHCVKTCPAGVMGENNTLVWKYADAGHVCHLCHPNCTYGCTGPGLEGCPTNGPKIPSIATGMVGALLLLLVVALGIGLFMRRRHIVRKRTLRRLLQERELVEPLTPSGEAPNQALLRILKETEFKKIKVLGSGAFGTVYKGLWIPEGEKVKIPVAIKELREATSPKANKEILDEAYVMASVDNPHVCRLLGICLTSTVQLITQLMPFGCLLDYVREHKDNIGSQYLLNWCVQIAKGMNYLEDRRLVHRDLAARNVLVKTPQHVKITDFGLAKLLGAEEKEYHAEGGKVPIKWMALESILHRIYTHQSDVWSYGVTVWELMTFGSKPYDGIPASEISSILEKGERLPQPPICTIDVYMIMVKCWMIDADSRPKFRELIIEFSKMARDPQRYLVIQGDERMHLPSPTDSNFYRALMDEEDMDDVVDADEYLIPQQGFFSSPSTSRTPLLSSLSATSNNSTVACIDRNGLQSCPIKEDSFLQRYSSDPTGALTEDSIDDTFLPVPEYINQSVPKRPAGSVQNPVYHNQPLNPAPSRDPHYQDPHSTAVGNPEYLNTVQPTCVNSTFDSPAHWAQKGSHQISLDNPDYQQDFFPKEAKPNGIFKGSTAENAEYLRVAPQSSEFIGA
# Follistatin-related protein 3 (Homo sapiens), sequence (O95633 whole entry, looked up): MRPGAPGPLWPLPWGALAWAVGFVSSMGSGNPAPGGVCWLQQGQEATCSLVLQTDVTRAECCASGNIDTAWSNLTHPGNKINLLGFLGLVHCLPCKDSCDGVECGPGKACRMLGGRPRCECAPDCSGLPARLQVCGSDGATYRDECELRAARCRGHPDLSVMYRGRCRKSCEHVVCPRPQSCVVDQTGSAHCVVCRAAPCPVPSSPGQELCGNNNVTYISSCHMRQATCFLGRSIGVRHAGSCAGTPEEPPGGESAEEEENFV
SMILES,composite z-score [1],composite z-score [2],composite z-score [3],z-score [4],composite z-score [5],composite z-score [6],composite z-score [7],composite z-score [8],composite z-score [9],composite z-score [10],composite z-score [11],z-score [12],composite z-score [13],composite z-score [14],composite z-score [15],composite z-score [16],composite z-score [17],composite z-score [18],composite z-score [19],composite z-score [20]
CCCNC(=O)[C@@H]1c2ccccc2C(=O)N(C2CCCCC2)[C@H]1c1ccc(CO)cc1,0.941,0.331,0.533,-0.618 (inactive),0.965,1.3,0.432,0.958,0.315,0.397,1.44,-1.32,0.454,0.674,-0.616,-0.131,0.131,-0.278,0.65,0.765
COCCOC(=O)N1C(=O)[C@@]2(c3cc(C#CCNC(N)=O)ccc31)[C@H](c1ccc(OCCO)cc1)N1[C@H](c3ccccc3)[C@H](c3ccccc3)OC(=O)[C@H]1[C@@H]2C(=O)Nc1nc2ccccc2s1,0.337,0.997,0.88,0.0697 (inactive),0.574,-0.289,0.0231,1.01,1,0.926,0.376,-1.11,1.24,0.669,0.701,0.0136,0.187,0.402,0.114,1.37
Cc1ccc(S[C@]2(C(=O)O)CC(=O)N(Cc3cc(C(F)(F)F)cc(C(F)(F)F)c3)[C@@H]2c2ccc(CO)cc2I)cc1,1.3,0.483,1.16,-1.48 (inactive),-0.458,-1.13,-1.65,-1.07,-1.38,0.645,-0.0997,-1.39,-2.05,-0.279,0.74,-0.0824,0.0767,0.181,0.598,-0.206
C=CCC(OC(C)=O)[C@@H]1[C@@H](N(Cc2ccc(-c3ccccc3)cc2)C(=O)c2ccc(-c3ccccc3)cc2)c2cc(OCCCO)ccc2N1C(=O)Cc1ccc(OC)cc1 (stereo not given in full),-0.322,0.0651,0.026,-0.792 (inactive),0.035,-0.0305,-0.25,0.491,-0.345,1.28,0.273,-1.57,0.241,0.165,0.229,0.164,0.011,0.0921,-0.209,0.265
COc1ccc([C@H]2C[C@H]3C(Br)=C[C@]2(OC)C(=O)[C@]32CO2)cc1,0.488,-0.0499,0.348,1.49 (inactive),1.05,0.083,-0.0387,-0.0092,0.239,0.504,-0.681,-2.26,0.219,-0.408,-0.668,-0.113,-0.0769,-0.176,0.42,-0.268
CC(=O)NCCCC[C@@H]1NC(=O)[C@@H]2C[C@H](C(=O)NCCCCCNC(=O)CS)[C@H](c3ccc(O)cc3)N2C1=O,1.45,-0.384,0.292,-1.88 (inactive),-0.282,-0.631,-0.817,-0.781,0.527,0.247,0.364,1.22,-0.293,-0.592,0.503,-0.221,0.0284,-0.0315,0.0502,-0.46
CC(C)=C1C(=O)C(c2ccccc2)=C2CN3C(=O)N(CCc4ccccc4)C(=O)[C@]3(Cc3ccccc3)[C@H]21,-0.34,0.809,1.25,0.514 (inactive),-0.316,-0.121,-0.972,-0.356,-1.86,0.64,-1.85,0.219,-1.54,1.31,0.197,-0.0384,0.251,-0.408,-0.0829,-0.496
O=C1OCCC/C=C\[C@H]2OC34C=CCN(CCN5CCOCC5)C(=O)[C@H]3N(CCCCCO)C(=O)[C@@H]4C12 (stereo not given in full),1.52,-0.413,-0.0252,-0.755 (inactive),-0.81,-0.188,-1.33,-0.762,-0.333,0.966,-0.827,-0.953,-1.37,-0.725,-1.26,-0.226,-0.147,-0.356,-0.849,-0.918
O=C(O)[C@@H]1Cc2c([nH]c3ccccc23)[C@@H](c2ccccc2)N1,0.0269,-0.317,-0.58,-0.333 (inactive),0.315,0.61,0.373,0.518,0.509,-0.332,0.681,-0.161,0.414,-0.106,-0.568,-0.141,-0.124,-0.013,0.3,0.236
O=C(CS)NCCCCCNC(=O)[C@H]1C[C@H]2C(=O)N3CCC[C@H]3C(=O)N2[C@H]1c1ccc(O)cc1,0.203,-0.18,-0.196,-1.45 (inactive),-0.0763,-1.07,0.392,-0.47,0.844,0.594,-0.295,0.0187,0.679,1.45,1.22,-0.197,0.046,-0.0207,2.97,-1.3
COCCOC(=O)N1C(=O)[C@@]2(c3cc(C#CCC(C(=O)OC)C(=O)OC)ccc31)[C@H](c1ccccc1OCCO)N1[C@H](c3ccccc3)[C@H](c3ccccc3)OC(=O)[C@H]1[C@@H]2C(=O)N1CCCCCCC1,0.853,1.97,1.42,-0.247 (inactive),0.834,1.29,0.852,1.56,1.4,1.61,1.39,-2.05,1.24,2.17,1.49,0.697,0.626,2.62,1.31,2
CCOC(=O)C1=CCC(c2cccc3ccccc23)N(S(=O)(=O)c2ccc(C)cc2)C1 (stereo not given),0.471,0.981,0.596,0.664 (inactive),0.279,0.912,0.385,0.681,-0.141,1.41,1.09,-0.874,0.0938,1.47,0.509,0.0763,0.203,0.276,0.871,1.3
CCOC(=O)C1=CC[C@@H](c2ccc(-c3ccc(OCc4ccccc4)cc3)c(OC)c2)N(S(=O)(=O)c2ccc(C)cc2)[C@H]1c1ccccc1,1.13,0.583,0.721,-1.44 (inactive),1.24,1.28,0.12,1.38,0.273,0.765,1.39,-1.76,0.4,1.64,0.126,0.0279,-0.0171,-0.226,0.373,1.27
COc1cc(CO)cc(I)c1O[C@H]1C=C(C(=O)NCCO)C[C@@H](NCCc2c[nH]c3ccccc23)[C@@H]1O,1,0.27,0.375,-1.01 (inactive),1.06,0.433,0.666,1.05,0.4,1.22,-0.552,-2.76,0.688,0.228,-0.56,-0.0032,0.116,0.758,0.762,0.988
C=CCC(OC(C)=O)[C@@H]1[C@@H](N(Cc2cccc3ccccc23)C(=O)Cc2ccc(F)cc2)c2cc(OCCCO)ccc2N1C(=O)Cc1ccc2ccccc2c1 (stereo not given in full),-0.182,-0.0551,0.315,-0.395 (inactive),0.2,-0.236,-0.285,-0.0987,-0.619,1.07,-0.28,0.874,-0.368,-0.571,0.158,-0.0179,-0.326,0.0129,-0.148,0.983
CCC(=O)[C@]12O[C@@]3([C@@H]4C(=O)OCC[C@@H]41)N(CC)C(C)=C(C(=O)OC)[C@@H](c1ccccc1)N3C2=O,-0.155,-0.41,-0.87,-1.9 (inactive),0.162,0.0495,0.0064,0.599,0.817,1.7,-0.933,-0.206,0.594,-0.42,-0.382,-0.147,0.227,-0.131,-0.303,0.175
